Data on 16 compounds can be found in ChEMBL document CHEMBL1961873, “Compounds: GSK PKIS; Assays: Nanosyn kinase panel” (2012).

Assay [1] has as its target T1, Serine/threonine-protein kinase TBK1 (Homo sapiens) (UniProt Q9UHD2).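 Further: values are mean inhibition of TBK1, screened as part of the GSK published kinase inhibitor set.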
T1 sequence (whole entry): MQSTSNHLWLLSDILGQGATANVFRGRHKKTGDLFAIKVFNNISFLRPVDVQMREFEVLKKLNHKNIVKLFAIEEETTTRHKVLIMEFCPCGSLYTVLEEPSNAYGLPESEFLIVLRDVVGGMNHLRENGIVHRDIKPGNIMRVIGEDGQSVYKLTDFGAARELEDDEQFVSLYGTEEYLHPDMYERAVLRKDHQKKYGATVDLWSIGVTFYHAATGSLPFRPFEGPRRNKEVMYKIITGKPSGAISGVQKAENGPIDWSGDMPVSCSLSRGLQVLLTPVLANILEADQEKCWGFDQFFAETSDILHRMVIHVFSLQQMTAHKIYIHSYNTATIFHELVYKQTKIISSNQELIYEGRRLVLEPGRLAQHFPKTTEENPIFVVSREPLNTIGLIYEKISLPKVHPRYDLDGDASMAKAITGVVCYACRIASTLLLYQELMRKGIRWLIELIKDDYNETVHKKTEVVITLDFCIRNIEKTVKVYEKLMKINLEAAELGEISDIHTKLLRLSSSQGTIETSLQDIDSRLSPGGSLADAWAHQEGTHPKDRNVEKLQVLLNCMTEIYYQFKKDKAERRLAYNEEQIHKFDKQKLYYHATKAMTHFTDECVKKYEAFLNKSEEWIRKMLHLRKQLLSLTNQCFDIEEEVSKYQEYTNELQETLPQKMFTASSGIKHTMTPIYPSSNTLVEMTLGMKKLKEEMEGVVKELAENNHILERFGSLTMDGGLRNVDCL
Conditions: at 1 µM.

The target in assay [2] is T2, Testis-specific serine/threonine-protein kinase 1 (Homo sapiens) (UniProt Q9BXA7).
T2 sequence (whole entry): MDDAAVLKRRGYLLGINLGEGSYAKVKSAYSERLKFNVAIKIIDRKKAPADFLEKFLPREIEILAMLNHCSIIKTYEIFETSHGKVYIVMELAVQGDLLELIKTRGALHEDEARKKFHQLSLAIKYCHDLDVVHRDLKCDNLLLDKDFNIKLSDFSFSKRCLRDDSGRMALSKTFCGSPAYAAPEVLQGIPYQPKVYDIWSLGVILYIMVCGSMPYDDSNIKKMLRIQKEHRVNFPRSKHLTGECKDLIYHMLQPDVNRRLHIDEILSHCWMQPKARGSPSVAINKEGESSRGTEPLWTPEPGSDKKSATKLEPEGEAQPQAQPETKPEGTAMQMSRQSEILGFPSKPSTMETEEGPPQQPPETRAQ
Conditions: at 0.1 µM.

The target of assay [3] is T2, Testis-specific serine/threonine-protein kinase 1 (Homo sapiens). The settings on record: at 1 µM.
In assay [4] the target is T3, Testis-specific serine/threonine-protein kinase 2 (Homo sapiens) (UniProt Q96PF2).
T3 sequence (whole entry): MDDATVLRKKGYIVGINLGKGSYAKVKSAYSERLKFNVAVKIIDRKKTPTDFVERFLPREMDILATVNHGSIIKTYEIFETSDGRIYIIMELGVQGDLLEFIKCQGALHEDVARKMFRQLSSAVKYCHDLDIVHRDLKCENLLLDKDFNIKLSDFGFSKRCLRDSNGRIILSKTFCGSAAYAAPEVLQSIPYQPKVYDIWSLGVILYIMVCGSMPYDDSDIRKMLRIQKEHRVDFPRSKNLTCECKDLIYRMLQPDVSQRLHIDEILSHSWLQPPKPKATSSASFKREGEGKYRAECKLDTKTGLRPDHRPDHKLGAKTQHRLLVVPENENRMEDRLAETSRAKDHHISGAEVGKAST
The settings on record: at 0.1 µM.

Assay [5] has as its target T3, Testis-specific serine/threonine-protein kinase 2 (Homo sapiens). Conditions: at 1 µM.
The target in assay [6] is Casein kinase I isoform alpha (Homo sapiens) (UniProt P48729). Conditions: at 0.1 µM.
Chain of Casein kinase I isoform alpha (Homo sapiens) (P48729 2-337 limits assumed): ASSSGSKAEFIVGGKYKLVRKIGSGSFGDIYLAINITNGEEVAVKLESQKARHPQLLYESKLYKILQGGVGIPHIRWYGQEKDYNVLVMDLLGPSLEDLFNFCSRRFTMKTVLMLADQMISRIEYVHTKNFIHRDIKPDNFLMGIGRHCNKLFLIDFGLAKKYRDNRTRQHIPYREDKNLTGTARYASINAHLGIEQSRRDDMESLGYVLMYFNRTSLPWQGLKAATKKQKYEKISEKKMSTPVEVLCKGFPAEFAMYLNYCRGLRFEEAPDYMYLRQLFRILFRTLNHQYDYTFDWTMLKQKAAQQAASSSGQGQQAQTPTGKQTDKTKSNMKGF
The target is the same in assay [7]. Conditions: at 1 µM.
Assay [8] has as its target Casein kinase I isoform gamma-1 (Homo sapiens) (UniProt Q9HCP0). The settings on record: at 0.1 µM.
Assay [9] shares this target. Conditions: at 1 µM.
Assay [10] deals with Casein kinase I isoform gamma-2 (Homo sapiens) (UniProt P78368). The settings on record: at 0.1 µM.
Chain of Casein kinase I isoform gamma-2 (Homo sapiens) (P78368 whole entry, looked up, canonical isoform): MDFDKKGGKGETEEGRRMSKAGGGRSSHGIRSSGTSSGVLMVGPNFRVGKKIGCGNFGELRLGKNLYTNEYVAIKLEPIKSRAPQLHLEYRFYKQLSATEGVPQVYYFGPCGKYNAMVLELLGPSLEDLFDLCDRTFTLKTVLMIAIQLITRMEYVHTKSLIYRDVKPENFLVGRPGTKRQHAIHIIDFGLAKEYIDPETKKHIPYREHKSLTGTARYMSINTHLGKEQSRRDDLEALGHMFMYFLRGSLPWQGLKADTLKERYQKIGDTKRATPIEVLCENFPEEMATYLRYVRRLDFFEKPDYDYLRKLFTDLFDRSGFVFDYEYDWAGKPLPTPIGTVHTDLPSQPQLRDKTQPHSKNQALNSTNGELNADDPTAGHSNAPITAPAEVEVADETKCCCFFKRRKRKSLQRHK

Chain of Casein kinase I isoform gamma-1 (Homo sapiens) (Q9HCP0 whole entry, looked up, canonical isoform): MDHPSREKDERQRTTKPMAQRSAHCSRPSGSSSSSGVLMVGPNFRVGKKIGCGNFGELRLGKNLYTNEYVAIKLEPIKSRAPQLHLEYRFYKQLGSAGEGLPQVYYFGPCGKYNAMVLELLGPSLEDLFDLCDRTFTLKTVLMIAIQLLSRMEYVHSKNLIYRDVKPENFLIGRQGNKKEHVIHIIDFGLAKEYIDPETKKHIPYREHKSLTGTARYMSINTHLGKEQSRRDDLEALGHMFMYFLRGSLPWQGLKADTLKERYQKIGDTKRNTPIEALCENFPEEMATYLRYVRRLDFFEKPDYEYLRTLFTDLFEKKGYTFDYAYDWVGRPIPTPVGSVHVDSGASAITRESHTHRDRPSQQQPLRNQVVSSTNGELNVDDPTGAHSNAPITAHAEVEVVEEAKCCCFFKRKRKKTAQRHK

In the case of `COC(=O)c1sc(-n2cnc3cc(OC)c(OC)cc32)cc1OCc1ccccc1C(F)(F)F`, the inhibition – broadly, the relative decrease from the control value, in per cent – in assay [1] is 28.6%; in assay [2] it was 3.74%; in [3], 4.56%; in assay [4], 2.04%; in assay [5], 1.18%; in assay [6], -3.52%. For the same compound, the inhibition in assay [7] came out at 1.68%; in [8], 4.13%; in assay [9] it was 4.8%; in assay [10] it was 2.8%.
Consider `O=C(Nc1n[nH]c2cc(-c3ccc(F)cc3)ccc12)C1CC1`, for which the inhibition amounted to 5.39% in assay [1]; 3.31% in assay [2]; 2.06% in assay [3]; 2.29% in assay [4]; 0.97% in [5]; 2.37% in [6]. Besides, the inhibition in [7] amounted to 7.14%; in [8], 2.86%; in assay [9] it was 3.21%; in assay [10] it was 2.45%.
As to `COc1ccc2c(-c3ccnc(Nc4cccc(OC(F)(F)F)c4)n3)cnn2n1`, the inhibition in assay [1] worked out at 31.6%; in assay [2], 3.88%; in [3], 7%; in assay [4], 3.39%; in assay [5], 2.18%; in [6], 2.85%. Also, the inhibition in assay [7] worked out at 9.17%; in assay [8], 3.59%; in assay [9] it was 6.06%; in assay [10], 3.21%.
Consider `COc1cc2ncn(-c3cc(OCc4ccccc4C(F)(F)F)c(C(=O)N(C)C)s3)c2cc1OC`, for which the inhibition in [1] was 0.81%; in assay [2] it was 1.76%; in assay [3] it was 1.34%; in assay [4], 0.13%; in assay [5], 0.32%; in assay [6], 0.11%. Further, the inhibition was 0.76% in assay [7], -0.13% in assay [8], 0.81% in assay [9] and 0.13% in assay [10].
Regarding `COc1cccc(-n2ncc3c(N/N=C/c4ccc(F)cc4)ncnc32)c1`, the inhibition in assay [1] was 6.85%; in [2], 3.31%; in assay [3], 5.3%; in assay [4], 4.45%; in [5], 2.25%; in assay [6] it was 4.03%. Besides, the inhibition in assay [7] was found to be 4.98%; in assay [8], 3.78%; in assay [9], 4.75%; in assay [10] it was 3.98%.
For the compound `Cc1ccc(O)cc1Nc1ccnc2cc(-c3ccccn3)ccc12`, the inhibition in assay [1] was 6.68%; in [2], 3.87%; in [3], 3.16%; in assay [4], 1.09%; in [5] it was -1.1%; in assay [6], 3.78%. Further, the inhibition in assay [7] was 12.5%; in [8], 4.65%; in assay [9], 11%; in assay [10], 2.73%.
`CCn1c(-c2nonc2N)nc2c(C#CC(C)(C)O)nc(OC[C@H](N)c3ccccc3)cc21`: the inhibition in [1] was 6.85%; in [2], 7.96%; in [3], 44.1%; in [4], 0.93%; in [5], 2.24%; in [6], 2.03%. Moreover, the inhibition in [7] was found to be 11.4%; in [8], 1.99%; in assay [9], 5.61%; in assay [10] it was 1.71%.
With `N#Cc1c(NC(=O)CN2CCOCC2)sc2c1CCCC2`, the inhibition is 4.24% in assay [1]; -0.56% in assay [2]; 3.34% in [3]; 1.22% in assay [4]; 2.29% in [5]; 6.79% in assay [6]. Further, the inhibition in assay [7] turned out to be 6.01%; in [8] it was 3.78%; in assay [9], 5.69%; in [10], 3.2%.
With `NS(=O)(=O)c1ccc(N/N=C2\C(=O)Nc3ccc4ncccc4c32)cc1`, the inhibition is 50.4% in assay [1]; 5.63% in assay [2]; 34.9% in [3]; 0.69% in assay [4]; 4.1% in assay [5]; 4.04% in assay [6]. Also, the inhibition in [7] stood at 21.3%; in assay [8], 2.39%; in assay [9], 8.12%; in assay [10], 1.41%.
For `Fc1cccc(COc2ccc(Nc3ncnc4sc(-c5ccco5)cc34)cc2Cl)c1`, the inhibition in assay [1] is 2.89%; in assay [2] it was 2.79%; in assay [3] it was 3.11%; in [4], 0.52%; in assay [5], 2.23%; in assay [6], 3.24%. The inhibition in assay [7] was determined as 3.14%; in [8], 4.55%; in [9], 4.42%; in assay [10] it was 4.05%.
For `Nc1nc(-c2cccc(Cl)c2)c(-c2ccc3ncccc3n2)s1`, the inhibition came to 4.37% in [1]; 7.29% in [2]; 12.9% in assay [3]; 3.52% in [4]; 6.73% in [5]; 1.48% in assay [6]. In addition, the inhibition in assay [7] came to 5.89%; in [8], 5.14%; in assay [9], 16.6%; in [10] it was 4.46%.
Turning to `c1ccc(-c2nc3n(c2-c2ccc4c(c2)OCO4)CCC3)nc1`, the inhibition is 2.71% in assay [1]; 0.83% in [2]; -0.01% in assay [3]; 0.79% in assay [4]; 0.57% in assay [5]; 22.2% in [6]. The inhibition in [7] amounted to 60.1%; in [8], 1.06%; in assay [9], 2.79%; in [10] it was 1.64%.
Turning to `CC(C)(CO)CNC(=O)c1ccc2c(c1)/C(=N/Nc1ccc(S(N)(=O)=O)cc1)C(=O)N2`, the inhibition in assay [1] was 63.4%; in [2], 0.17%; in [3], 11%; in [4], 0.45%; in [5] it was -0.69%; in [6] it was -1.33%. In addition, the inhibition in assay [7] was determined as 7.84%; in assay [8] it was 0.88%; in assay [9] it was 4.11%; in assay [10], 0.93%.
As to `CCCN1CCC(c2ccc(Nc3nc(Nc4cc(F)ccc4C(N)=O)c4cc[nH]c4n3)c(OC)c2)CC1`, the inhibition in assay [1] stood at 10.2%; in assay [2], 82.4%; in assay [3], 94.8%; in [4], 63.3%; in assay [5], 91.1%; in [6], 31.9%. For the same compound, the inhibition in assay [7] is 67.5%; in [8], 23.7%; in [9], 72.1%; in [10] it was 20.9%.
As to `N#Cc1c(NC(=O)c2ccc(F)cc2)sc2c1CCCC2`, the inhibition is 0.54% in [1]; 0.45% in assay [2]; 0.89% in assay [3]; 0.22% in assay [4]; 0.33% in assay [5]; -0.68% in assay [6]. Also, the inhibition in assay [7] stood at 1.93%; in assay [8], 0.85%; in [9] it was 0.78%; in assay [10] it was 0.66%.
Regarding `CC1=C(C(=O)Nc2cc(Cl)c3[nH]ncc3c2)C(c2ccc(C(F)(F)F)cc2)CC(=O)N1` (stereo not given), the inhibition in assay [1] came to 3.48%; in assay [2] it was 3.52%; in assay [3] it was 3.9%; in assay [4], 2.37%; in [5] it was 1.37%; in assay [6], 1.86%. Besides, the inhibition stood at 2.49% in assay [7], 2.91% in assay [8], 3.25% in assay [9] and 2.31% in assay [10].
